Experimental data reported in PubChem BioAssay AID624296 (National Center for Advancing Translational Sciences (NCATS), 2012).
Screen size: about 350,000 compounds; about 9,900 (2.8%) were called active. Another 15% or so got no clear call; they are omitted. The entries come from a sample that favours actives as a whole. Unmarked numbers belong to inactive results. The call rests on the fitted dose curve; in most records, active means well fitted activation curve with a large enough effect; inconclusive means small, poorly fitted or top-dose-only effect; inactive means no such curve, though single readings can be large or run the other way.

Test: A quantitative high throughput screen for small molecules that induce DNA re-replication in MCF 10a normal breast cells. Further: nearly all actives have a fitted effect of over 50% in size. On activity, positive = re-replication: % of control where 0% means no effect.
Conditions: MCF 10A DNA re-replication, Hoechst nuclear intensity, 48 h; series mostly up to 46.1 µM; activity, positive = re-replication: at the top concentration
Potency means the concentration at half of the fitted maximal effect.

SMILES | activity, positive = re-replication | Potency
COc1ccc(-c2n[nH]c(C)c2-c2ccc(OC)c(OC)c2)c(O)c1 | – | 16.4 µM (active)
COc1ccc(/C=C2/CCCc3ccccc3C2=O)cc1 | – | 1.64 µM (active)
Cc1ccnc(SCC(=O)Nc2cccc(S(=O)(=O)N3CCOCC3)c2)n1 | -9.8% | –
Cc1ccc(Nc2nc(-c3ccc(O)cc3O)cs2)nc1 | 24.9% | –
COC(OC)c1ccnc(SCc2ccccc2Cl)n1 | 2.9% | –
COc1nc(-c2ccc(Cl)cc2)ccc1-c1noc(-c2cccs2)n1 | – | 6.51 µM (active)
COc1ccc(Cl)cc1NC(=O)CCN1CCOCC1 | -2.83% | –
COc1ccccc1N1CC(C(=O)NCCN2C(=O)S/C(=C\c3cccnc3)C2=O)CC1=O (stereo not given) | -5.48% | –
CCOc1ccc(NC(=O)CN(C)C(=O)CCSc2ccc(F)cc2)cc1OCC | 14.2% | –
Cc1ccc(-n2c(=O)c(C#N)cc3c(=O)n4ccccc4nc32)cc1C | – | 10.3 µM (active)
Cn1c(=O)[nH]c2c(c(C(=O)O)nn2C)c1=O | 0.839% | –
Cc1cccc(NC(=O)CSc2nnc(-c3ccco3)o2)c1 | 13.8% | –
COc1ccc(-c2cc(-c3ccc(N)cc3)nc(N)c2C#N)cc1OC | – | 23.1 µM (active)
O=C(c1cc(=O)c2ccccc2o1)N1CCN(c2ccccc2)CC1 | -1.76% | –
Cc1cccc(C)c1Nc1nnc(SCC(=O)NCCCN2CCCC2=O)s1 | -0.211% | –
O=[N+]([O-])c1ccc(N=NNc2ccc([N+](=O)[O-])cc2)cc1 | 4.43% | –
CC(C)(C)[C@H]1C=C(C(=O)NCc2ccccc2)O[C@@H](OCc2ccc(CO)cc2)C1 | -23.1% | –
COc1ccc(/C=C/C(=O)Nc2cccnc2)cc1OC | -3.51% | –
CN(C(=O)CSc1nnc(-c2ccc3c(c2)OCO3)o1)C1CCS(=O)(=O)C1 (stereo not given) | -9.07% | –
Cc1ccccc1C1CC(c2cccs2)=NN1S(C)(=O)=O (stereo not given) | -23.5% | –
CC(C)[C@@H](C(=O)OCC(=O)c1ccc2c(c1)NC(=O)CO2)N1C(=O)c2ccccc2C1=O | 14.5% | –
Cc1ccc(NC(=O)C(c2ccccc2)N2CCN(C(=O)c3ccco3)CC2)cc1 (stereo not given) | -11.4% | –
CC(NC(=O)c1ccc(S(=O)(=O)Nc2ccccc2)cc1)c1ccc(S(N)(=O)=O)cc1 (stereo not given) | 3.04% | –
CC(=O)Nc1ccc(OCC(O)CN2CCN(c3ccccc3Cl)CC2)cc1 (stereo not given) | 9.34% | –
O=C(CCC(=O)N1CCN(S(=O)(=O)c2ccc(Cl)cc2)CC1)NCc1cccc(C(F)(F)F)c1 | 7.94% | –

SMILES | activity, positive = re-replication | Potency
COc1ccccc1S(=O)(=O)NCc1ccc(C(=O)N(C)Cc2ccc(F)cc2)cc1 | -3.7% | –
CCc1ccc(CNC(=O)C2CC(=O)N(CCc3ccc(C)cc3)C2)cc1 (stereo not given) | -6.43% | –
Fc1ccccc1COc1ccccc1CNCc1ccncc1 | – | 3.26 µM (active)
O=c1oc2ccccc2cc1-c1csc(Nc2ccc(O)cc2)n1 | – | 14.6 µM (active)
CCOc1ccccc1N(CC(=O)Nc1ccccc1C(=O)OC)S(C)(=O)=O | -1.3% | –
Cc1ccc(COC(=O)CN2C(=O)NC3(CCCC3)C2=O)cc1 | 0.31% | –
CCCNC(=S)NC1CC2CCCC(C1)N2CC(C)C (stereo not given) | – | 14.6 µM (active)
NC(N)=N/N=C/c1ccc(Cl)c([N+](=O)[O-])c1 | 23.1% | –
OCCN1CCN(CCO)C1=S | -4.43% | –
NC(=O)C1(Nc2ccc([N+](=O)[O-])cc2)CCCC1 | -29.5% | –
Cc1ccc(NS(=O)(=O)c2ccc(C(C)C)cc2)cc1S(=O)(=O)N1CCOCC1 | 3.51% | –
CC(=O)NCc1ccc(-c2csc(NC(=O)CCCc3nc4ccccc4c(=O)[nH]3)n2)cc1 | -0.541% | –
COC(=O)c1sc(-c2ccc(C(C)(C)C)cc2)cc1NC(=O)/C=C/C(=O)O | – | 16.4 µM (active)
CCN(CC)S(=O)(=O)c1ccc(N2CCOCC2)c(NC(=O)C(C)Oc2ccc(F)cc2)c1 (stereo not given) | 0.635% | –
CCn1c(=S)[nH]c2sc3c(c2c1=O)CCCCC3 | 7.93% | –
OC(COc1ccccc1)CN1CCN(c2cccc(Cl)c2)CC1 (stereo not given) | 6.13% | –
CCOC(=O)C(CO)NC(=O)C1(NC(C)=O)CCCC1 (stereo not given) | -0.0355% | –
CCOC(=O)C1CCN(c2ncnc3c2oc2ccc(Br)cc23)CC1 | – | 20.6 µM (active)
Cc1ccc(NC(=O)COC(=O)C2CC2)cc1S(=O)(=O)N1CCOCC1 | -4.67% | –
Cc1ccc(C(=O)NCCN2CCOCC2)cc1C | -21.7% | –
CCCN(C(=O)CSc1nnc(N)s1)c1c(N)n(Cc2ccccc2)c(=O)[nH]c1=O | 0.0358% | –
CN(C)CCCNC(=O)/C=C/c1ccc(OCc2c(F)cccc2Cl)cc1 | – | 23.1 µM (active)
O=C1C[C@@H]2c3c(cccc3CN1Cc1ccccc1)C[C@@H](O)[C@H]2O | -8.32% | –
COc1ccc(CC(=O)N[C@@H]2c3cc(OC)c(OC)cc3C[C@H]2OCc2ccccc2)cc1 | -30.6% | –
COc1ccc2nc(Nc3nc(-c4ccncc4)cs3)sc2c1 | 7.45% | –

SMILES | activity, positive = re-replication | Potency
COc1ccc(S(=O)(=O)N2CCOCC2)cc1NC(=O)CSc1nnc(NC2CC2)s1 | 0.0251% | –
O=C(OCC(=O)N1CCN(c2ccccc2)CC1)c1ccc([N+](=O)[O-])s1 | -0.635% | –
O=C1CSc2ccc(C(=O)NCc3ccccn3)cc2N1 | -5.56% | –
N#CCC(=O)Nc1ccc(C(=O)OCC(=O)Nc2sc3c(c2C#N)CCCC3)cc1 | 2.07% | –
CC(=O)NC12CC3CC(C1)CC(C(=O)N1CCN(S(=O)(=O)c4cccs4)CC1)(C3)C2 | 5.55% | –
COc1ccc(/C=C/C(=O)OCC(=O)N2CCN(S(=O)(=O)c3ccc(C)cc3C)CC2)cc1OC | 8.11% | –
COc1ccccc1C(=O)COC(=O)COc1ccc(C#N)cc1 | -0.419% | –
NC(=O)C1CCN(C(=O)c2cc(S(=O)(=O)N3CCN(c4ccccc4)CC3)ccc2Cl)CC1 | 1.92% | –
Cc1csc(NC(=O)c2ccc(C)s2)n1 | 21.9% | –
C[C@H](NS(=O)(=O)c1ccc(Cl)cc1)C(=O)OCC(=O)N1CCOCC1 | -7.44% | –
CCOC(=O)C(=CNc1cccc(C)n1)C(=O)OCC | 2.73% | –
O=C(/C=C/c1ccc([N+](=O)[O-])o1)NNC(=O)c1ccc(F)cc1 | – | 9.2 µM (active)
NC(=S)NN=C1CCCC(C(F)(F)F)C1 (stereo not given) | -4.67% | –
Cn1c(CNC(=O)c2ccco2)nnc1SCC(=O)N1CCN(c2ccccc2)CC1 | 2.16% | –
O=C(NCc1ccncc1)C(=O)NCC1OCCN1S(=O)(=O)c1ccc(Br)cc1 (stereo not given) | – | 18.4 µM (active)
O=C(COC(=O)c1cccnc1Cl)NC(=O)NC1CCCCC1 | -3.4% | –
O=C(O)c1ccc(Cn2cnc3c(=S)nc[nH]c32)cc1 | 0.877% | –
O=C(COc1cccc(-n2cnnn2)c1)NCCC1=CCCCC1 | 8.98% | –
CCOC(=O)C1=C(C)NC(=O)NC1c1ccccc1 (stereo not given) | -2.24% | –
COc1ccccc1N1CCN(S(=O)(=O)c2ccc(Cl)cc2)CC1 | 14.9% | –
CCNc1nc(-c2cc3ccccc3o2)cs1 | 12.7% | –
N/C(=N\OC(=O)N1c2ccccc2Sc2ccccc21)c1ccc(Br)cc1 | – | 5.17 µM (active)
CCOC(=O)c1sc(=NC(=O)c2ccc(Br)cc2)n(C)c1C | -1.22% | –
O=C(COC(=O)c1ccccn1)Nc1cccc2ccccc12 | -0.533% | –
COc1ccc(CCNC(=O)c2ccc(NC(=O)CC3SC(N4CCCCC4)=NC3=O)cc2)cc1OC (stereo not given) | -0.0243% | –

SMILES | activity, positive = re-replication | Potency
COCC(=O)N=Nc1c(O)[nH]c2ccccc12 | -10.6% | –
CCOC(=O)C1CCN(C(=O)CN2C(=O)NC(C)(c3ccc4cc(OC)ccc4c3)C2=O)CC1 (stereo not given) | 13.8% | –
CNC(=O)COC(=O)c1cc(-c2ccc(OC)cc2)nc2ccccc12 | 1.21% | –
CC(C)CN(Cc1c(O)ccc2c(=O)c(-c3ccccc3)coc12)CC(C)C | -5.6% | –
CCCCCCSc1ccc([C@@H]2[C@H]3C(=O)N(CC)C(=O)[C@H]3[C@]3(C(=O)OC)CCCCN23)cc1 | -61.3% | –
O=C(OCCOc1ccccc1F)c1cc(S(=O)(=O)N2CCOCC2)ccc1F | -9.85% | –
CC1CCCCC12NC(=O)N(CC(=O)N1CCN(c3ccccc3)CC1)C2=O (stereo not given) | 0.565% | –
C=CC[C@@H](CC(=O)N[C@@H](CO)Cc1ccccc1)C(=O)NCCOC(=O)[C@@H](CC=C)CC(=O)OC(C)(C)C | -4.23% | –
Cc1c(/C=N\NC(=O)c2cc3ccccc3o2)c2ccccc2n1C | – | 6.51 µM (active)
COc1cc(NC(=O)c2cccnc2SC)cc(OC)c1 | 11.3% | –
COCCOC(=O)c1[nH]c2c(c1C)C(=O)CC(c1ccc(OC)cc1)C2 (stereo not given) | 0.888% | –
CCCCOC(=O)Cn1c(=N)n(CCN(CC)CC)c2ccccc21 | -8.39% | –
NC(=O)c1ncn([C@@H]2O[C@H](CNCc3cnc(N4CCOCC4)s3)[C@@H](O)[C@H]2O)n1 | 4.83% | –
CSc1ncc(Sc2ccccc2)c(C(=O)O)n1 | 0.656% | –
COc1cccc(CC(=O)Nc2ccc(-c3csc(C)n3)cc2)c1 | – | 9.2 µM (active)
O=c1c2cc(Br)ccc2nc(-c2cccc(Cl)c2)n1O | – | 2.91 µM (active)
CCCCOC(=O)Cn1c(=O)n(CC(=O)OCCCC)c2cc(C)ccc21 | 7.6% | –
C=CC(=O)Nc1ccc(Nc2ccnc(Nc3ccc(N4CCN(C)CC4)cc3)n2)cc1 | – | 20.6 µM (active)
CC1(C)C(=O)CCC2(C)C1=CCC1C2C(=O)CC2(C)C1CCC2(O)C(=O)CO (stereo not given) | -0.698% | –
CC(C)(C)OC(=O)N1CCC(NC(=O)c2[nH]cnc2C(=O)N[C@@H](Cc2ccccc2)C(=O)OCc2ccccc2)CC1 | – | 14.6 µM (active)
Cc1cc(=O)n2[nH]c(-c3cccc(Cl)c3)cc2n1 | 4.55% | –
COc1cccc(NC(=O)COc2cccnc2[N+](=O)[O-])c1 | -7.21% | –
O=C1CSC(=S)N1c1ccc(O)cc1 | – | 16.4 µM (active)
Cc1cc(C(F)(F)F)nn1-c1nc(-c2ccco2)cc(C(F)(F)F)n1 | -6% | –
COc1ccc(C2(CNC(=O)Cc3ccc(OC)c(OC)c3)CCCC2)cc1 | 3.5% | –
